Test results taken from ChEMBL document CHEMBL3988442, “University of Dundee, Small-Polar-MMV Screening Library” (2021).

How the values were obtained:
[1] = biological target: T1, Aspartate--tRNA(Asp/Asn) ligase (Mycobacterium tuberculosis (strain ATCC 25618 / H37Rv)) (UniProt P9WFW3); assay: Assay for Asp RNA synthetase-1 from Mycobacterium tuberculosis; type: functional; parameters: scale not given: direction of the effect not stated beside the values; conditions: 30 µM; also: in the data most compounds retested in dose-response had high values
T1 sequence (whole entry): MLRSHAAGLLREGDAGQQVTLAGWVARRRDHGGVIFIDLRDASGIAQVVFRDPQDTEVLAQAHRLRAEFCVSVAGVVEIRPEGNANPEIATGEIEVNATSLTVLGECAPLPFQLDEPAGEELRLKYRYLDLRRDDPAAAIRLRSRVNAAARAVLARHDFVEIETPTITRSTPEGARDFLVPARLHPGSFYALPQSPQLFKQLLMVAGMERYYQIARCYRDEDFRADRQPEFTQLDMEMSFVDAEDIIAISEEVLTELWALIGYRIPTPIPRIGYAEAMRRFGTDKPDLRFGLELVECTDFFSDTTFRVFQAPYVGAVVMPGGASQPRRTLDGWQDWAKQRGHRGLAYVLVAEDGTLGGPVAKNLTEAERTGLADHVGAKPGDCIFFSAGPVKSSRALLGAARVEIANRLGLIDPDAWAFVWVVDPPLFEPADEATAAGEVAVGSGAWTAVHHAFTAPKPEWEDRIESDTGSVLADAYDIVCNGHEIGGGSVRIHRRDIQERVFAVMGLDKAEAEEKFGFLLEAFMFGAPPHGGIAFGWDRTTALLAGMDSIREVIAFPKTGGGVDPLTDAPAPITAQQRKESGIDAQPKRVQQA

[2] = biological target: Shiga toxin 2 (Escherichia coli O157:H7) (UniProt P09385+P09386); assay: E. coli 0.157:H7 Shiga Toxin SOP - stx2 screening assay; type: functional; parameters: scale not given: direction of the effect not stated beside the values; conditions: 30 µM

SMILES	Percent Effect [1]	Percent Effect [2]
COCCCNC(=O)CN(C)C(=O)c1cc(C)ccc1N(C)C(C)C	1.84%	4.69%
CC1(C)OCC(CNC(=O)c2cnn(-c3ccc(Cl)cc3)c2N)O1 (stereo not given)	2.4%	47.4%
Cc1ccc(CN2C[C@@H]3COC[C@@H](NS(C)(=O)=O)[C@@H]3C2)o1	1.98%	-1.23%
Cc1ccc(CC(=O)N(C)CC2(O)CCN(c3ccccn3)C2)s1 (stereo not given)	5.23%	-0.365%
Cc1cn2c(n1)CCC(NC(=O)c1c[nH]c(C)n1)C2 (stereo not given)	-7.1%	14.6%
CCc1nc(C)c(C(=O)NCCNc2ncccn2)s1	0.562%	30.3%
Cc1cnn(CCNCc2ccc(F)cc2Cl)c1	0.495%	-22.9%
c1coc(-c2noc(CN3CCCC(Cn4cncn4)C3)n2)c1 (stereo not given)	-6.28%	-10.4%
COc1cccc2cc(CNCc3ccnc(N4CCOCC4)c3)oc12	-2.91%	26.8%
CC(C)Oc1ncccc1CNC(=O)N1CCC(C(N)=O)C1 (stereo not given)	-4.37%	30.9%
COC(=O)CCc1c(C)nn(-c2nc(C)cc(=O)[nH]2)c1C	-5.2%	-12.7%
CCC1CCCCN1C(=O)c1ccc2[nH]nnc2c1 (stereo not given)	6.94%	-3.51%
CNC(=O)C1CCN(C(=O)CCn2cccn2)CC1	6.32%	26%
CCc1ccc(C(=O)O)cc1S(=O)(=O)Nc1ccc(F)c(C#N)c1	4.35%	-1.93%
CCn1c(NCc2ccco2)nc2c(C)nn(C)c2c1=O	-3.66%	-41.1%
Cn1cc(C(=O)N2CCCC(Cc3nccs3)C2)cn1 (stereo not given)	2.4%	14.9%
CCn1cc(CN(C)S(=O)(=O)c2cnn(CC)c2C)c(C)n1	-3.81%	3.32%
N#Cc1cccc(SCCS(N)(=O)=O)c1	0.306%	-7.47%
Cc1nc(CN2CCN(Cc3ccoc3)Cc3cccnc32)cs1	4.04%	-1.98%
CC(C)c1nc(CN2CCN(C(C)c3nc(C4CC4)no3)CC2)no1 (stereo not given)	-2.84%	5.21%
CN1CCN(Cc2cscn2)CC(C(=O)N(C)C)C1 (stereo not given)	-6.57%	-14.6%
CC(NC(=O)N1CCN(CCc2ccccc2)CC1)c1nncn1C (stereo not given)	-7.6%	-13.8%
CS(=O)(=O)NC1CCc2c(ccc(=O)n2CC2CC2)C1 (stereo not given)	2.4%	-5.71%
CS(=O)(=O)NCc1cc2n(n1)CCCN(Cc1nc3ccccc3[nH]1)C2	-3.96%	22.6%
Cc1cnc(N2CCCC3(CCN(Cc4csc(C)n4)C3=O)C2)nc1 (stereo not given)	6.32%	-0.084%

SMILES	Percent Effect [1]	Percent Effect [2]
CC(NC(=O)NCc1cc[nH]n1)c1ccc2c(c1)CCC(=O)N2 (stereo not given)	-1.15%	-11.9%
CCc1nc2n(n1)CC(NCC(=O)Nc1cc(C)on1)CC2 (stereo not given)	-3.4%	3.33%
CCOCC(O)CN1CCN(C(=O)c2cccnc2OC)CC1 (stereo not given)	-1%	12.8%
CCCNC(=O)c1ccc2c(c1)C(=O)N(CC(C)C)C2=O	1.59%	3.24%
Cc1nc(CN2CCCC(NCCc3ccccc3Cl)C2)no1 (stereo not given)	-1.91%	10.1%
CC(C)c1n[nH]c(C2CN(C(=O)CCCn3cccn3)CCO2)n1 (stereo not given)	-2.62%	-10.6%
CC(C(N)=O)S(=O)(=O)Cc1cc(Cl)c2c(c1)OCO2 (stereo not given)	-7.47%	26.2%
CC(C)NC(=O)Nc1ccc(CNCc2cccc(OC(F)F)c2)cc1	4.98%	-103%
Cc1cccc(CN2CCC3(CCCN(C(=O)c4ccsc4)C3)C2=O)n1 (stereo not given)	-2.4%	-10.9%
O=C(c1cscn1)N1CCC2(CCN(Cc3nccs3)C2)CC1	1.85%	-5.87%
O=C(c1c[nH]c(=O)c(Cl)c1)N1C[C@@H]2CC[C@H](C1)N(Cc1ccccc1)C2	-1.71%	3.61%
CS(=O)(=O)N1CCc2c(cccc2NC(=O)CC(F)(F)F)C1	5.45%	2.18%
CC(=O)N1CCN(C(=O)CN2CCc3c(ncn3C3CC3)C2)CC1	1.82%	-27.5%
O=C(c1ccccn1)N1CCN(c2ccc(-c3cccnc3)nn2)CC1	-6.42%	-48.3%
OCC1CCCN1c1cc(NCc2ccc(Cl)s2)ncn1 (stereo not given)	0.451%	-31.6%
c1ccc(OCC2CC3(CCN(Cc4ccncc4)CC3)CO2)nc1 (stereo not given)	1.19%	-30.5%
CC1(C)CC(N2Cc3nc(N4CCOCC4)ncc3C2=O)CC(C)(C)N1	-4.82%	-59.4%
CC(O)CN1CCN(C(=O)c2ccn(-c3cccc(Cl)c3)n2)CC1 (stereo not given)	-5.25%	7.58%
CC(C)C(C(=O)N1CCN(Cc2ccncc2)CC1)n1cncn1 (stereo not given)	7.46%	-21.4%
O=C1CCCN1Cc1nnc2n1CCN(Cc1ccoc1)CC2	1.71%	-17.6%
Cc1cc(NS(=O)(=O)c2ccccc2F)ccc1-n1cccc1C(=O)O	6.98%	0.354%
COCC(=O)N1CCO[C@H]2[C@H](OC)CC[C@@H]21	9.03%	2.73%
Cc1ccc(OC2(C(=O)O)CCN(C(=O)c3nc(C)oc3C)CC2)cn1	-2.19%	0.158%
CN(C)S(=O)(=O)N1CCC[C@]2(C[C@@H](Oc3ccccn3)CO2)C1	3.16%	-10.1%
COC(=O)CCC(=O)N1CCc2[nH]nc(-c3ccc4c(c3)OCO4)c2C1	-1.06%	-8.22%
